Assay outcomes deposited in PubChem BioAssay by National Center for Advancing Translational Sciences (NCATS).
3T3 cytotox – cytotoxic compounds in NIH 3T3 cells | NIH 3T3 viability, CellTiter-Glo ATP luminescence, 48-72 h | Potency, µM (titrated, usually from 96.7 µM), for the others: top-dose activity change, negative = cytotoxicity, hits mostly inhibitors | 94,000 tested, 4.3% active | AID 1345082; note: nearly all actives have a fitted effect of over 55% in size
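Cells were seeded at 400 per well, treated with pin-transferred compound, and kept 48 or 72 hr at 37 °C before CellTiter-Glo addition and luminescence imaging of cellular ATP.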
FLuc inh – blocks purified firefly luciferase enzyme activity | 76,000 tested, 2.5% active | Potency, µM (titrated, usually from 115 µM), actives largely listed as inhibitors | purified P. pyralis luciferase, luminescence, biochemical; note: nearly all actives have a fitted effect of over 65% in size
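FLuc 10nM, D-luciferin 10uM, ATP 10uM, Mg acetate 10mM, Tris acetate pH 7.5, Tween/BSA; cpd qHTS; enzyme added last; CCD luminescence.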
NPR1 antag – blocks ANP-stimulated signaling of human Npr1 receptor; HEK293 hNpr1 GloSensor cGMP, ANP-stimulated luminescence; Potency, µM (top dose mostly 46.3 µM), without a hit: at the highest dose activity change, negative = inhibition, most hits filed as inhibitors; 76,000 tested, 1.6% active; calls by dose curve; note: nearly all actives have a fitted effect of over 60% in size
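HEK293 cells stably expressing human Npr1 and cGMP GloSensor pGS-40F, loaded 2 h with 2% GloSensor reagent, given compound 30 min at room temperature. Luminescence read before and 20 min after 0.1 nM hNppA.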
HEK cytotox – HEK 293 cell cytotoxicity; HEK 293 viability, ATP luminescence (CellTiter-Glo), 48-72 h; AID 1345083; 94,000 tested, 6.6% active; Potency, µM (top dose mostly 115 µM), inactives show top-dose activity change, negative = cytotoxicity, actives largely listed as inhibitors; note: nearly all actives have a fitted effect of over 60% in size
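250 HEK 293 cells/well; compound by pintool; incubated 48 or 72 hr at 37 degree Celsius; CellTiter-Glo added, 10 min RT, luminescence imaged.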
* = called active by the depositor; i = inactive; u = inconclusive; x = no result given; ! = not active in a repeat; [ ] = another dose, or the depositor's remark. Most compounds without a hit are left out; they make up all but 11% or so of the library. Unless noted, calls come from the whole dose curve; as a rule, active = well fitted curve in the direction sought with a large enough effect; inconclusive = small, poorly fitted or top-dose-only effect, or another doubt; inactive = no such curve, though single readings can be large; an effect the other way counts as inactive or inconclusive. % is set by controls: 0 for no effect and ±100 for the full control effect; potency is the fitted concentration of half-maximal effect.

SMILES	3T3 cytotox	FLuc inh	NPR1 antag	HEK cytotox
COc1ccc(NC(=O)O[C@@H]2CO[C@H]3[C@@H]2OC[C@@H]3NC(=O)Nc2cccc(C#N)c2)cc1	-9%	i	1%	-13%
O=C(COc1ccccc1)N1CCOCC12CCN(Cc1ccccc1)CC2	u	i	3%[70.6 µM]	45µM*
O=C(NCCc1ccccc1)C1CCCN(Cc2cccc(-c3ccsc3)c2)C1 (stereo not given)	40µM*	x	x	u
O=C(c1cc(Cl)ccc1F)N1CCC[C@H]1c1nc(-c2ccc(F)cc2)no1	u	i	-13%	79µM*
Cc1nc(-c2cccc(Cl)c2)n(CC(=O)Nc2ccc(F)cc2)c(=O)c1CCO	u	i	-4%	40µM*
Cc1nn(-c2ccccc2)c2c1C(C(C)C)N(C1CCN(C(=O)c3ccccc3F)C1)C2=O (stereo not given)	u	x	x	79µM*
Cc1ccc(F)cc1S(=O)(=O)N1C[C@@H](C)[C@@](C)(O)C1	i	i	4%	i
CC(C)NC(=O)N1CC(C(=O)NCC2CC2)CC(c2ccccc2)C1 (stereo not given)	-13%	i	6%	-30%
O=C(Nc1ncc(-c2cccc(F)c2)c2c1OCC2)c1ccncc1	u	i	4%[70.6 µM]	-26%[172 µM]
CCN(CC)Cc1cnc2c(C(=O)N3CCC(C(N)=O)CC3)cnn2c1	i	i	3%	-4%
Cc1cc(CC(C)NC(=O)Cc2c(C)[nH]c3ccccc23)n[nH]1 (stereo not given)	-21%	i	9%	i
COc1ccc(Nc2ccnc(N3CCCC(C(=O)NCCc4ccccc4F)C3)n2)cc1 (stereo not given)	u	x	x	22µM*
O=C(NCc1ccncc1)c1c(OCC2CC2)cc(=O)n2c1CCCCC2	i	i	3%	-2%
Clc1ccc(-c2cnc3n[nH]c(-c4ccccc4)c3n2)cc1	28µM*	i	-11%[70.6 µM]	79µM*
Cc1cc(CNC(=O)c2ccncc2)c2[nH]c(-c3ccccc3)c(C)c2c1	32µM*	u	11µM*	14µM*
COCC(=O)NC[C@H]1CCN(Cc2cccc(C#N)c2)C[C@H]1N(C)C	-16%	i	1%	-30%
COc1ccc(-c2cc3c(=O)n(CCNC(=O)c4ccc(OC)nc4)ccn3n2)cc1	-2%	u	0%	i
C#CCNC(=O)[C@@H]1Cc2cn(CC#CC)c3cccc(c23)[C@H](CC(C)C)N1	u	i	-2%[70.6 µM]	u
Oc1ccccc1CN1CC(CNc2cccnc2)C2(C1)CN(c1ccccc1)C2 (stereo not given)	u	i	-23%[70.6 µM]	63µM*
C#CCNC(=O)c1cc(-c2cccc(C(F)(F)F)c2)c2nncn2n1	u	x	x	10µM*
COc1ccc(F)cc1-c1ccc(CN2CCCCC2C(=O)NCCc2ccc(Cl)cc2)cc1 (stereo not given)	u	x	x	32µM*
O=C(Cn1c(=O)oc2ccccc21)N1CCC2(CC1)CC(OCC1CC1)CCO2 (stereo not given)	-20%	i	0%	10%
COc1cccc(NC(=O)[C@@H]2C[C@@H](c3cccc(C(F)(F)F)c3)N(C)C2)c1	79µM*	i	-20%[70.6 µM]	100µM*
COc1ccc(CNC(=O)C2CCCN(Cc3cccc(-c4cccc(C)c4)c3)C2)cc1 (stereo not given)	28µM*	x	x	u
O=C(NC1CCCN(c2cc(-c3ccc(F)cc3)[nH]n2)C1)c1cccc(Cl)c1 (stereo not given)	18µM*	i	-27%	35µM*
SMILES	3T3 cytotox	FLuc inh	NPR1 antag	HEK cytotox
CCC1Oc2ccc(NC(=O)Cc3ccccc3)cc2CN(Cc2ccc3c(c2)OCO3)C1=O (stereo not given)	u	i	-15%	35µM*
COC[C@@H]1CN(C(=O)c2ncccc2C)C[C@H]1c1nc(C2CC2)no1	i	i	2%	i
O=C(Nc1ccccc1)NC1CCN(Cc2cccc(-c3cccs3)c2)CC1	14µM*	x	x	20µM*!
COc1ccccc1-c1[nH]nc2ncc(C(=O)NCCc3ccccn3)nc12	u	i	-2%[70.6 µM]	63µM*
CC[C@H]1CN(C(=O)Nc2cccc(OC)c2)CC[C@H]1CC(=O)NCc1ccccc1	-30%[174 µM]	i	-13%[70.6 µM]	-13%[172 µM]
O=C(Cc1n[nH]c(=O)c2ccccc12)NC1CCCc2c1[nH]c1c(Cl)cccc21 (stereo not given)	u	i	-27%	-115%
O=C(Nc1ccc(F)cc1)c1ccc2oc(-c3cccnc3)nc2c1	-16%	x	x	-20%
COc1cccc(C(=O)N2CC(Oc3ccccc3-c3nc(-c4ccccc4)no3)C2)c1	u	u	-8%	20µM*
CN1CCC(Cc2ccc(C(=O)N3CCCC3)cc2)CC1	0%	i	-3%	-8%
CCCS(=O)(=O)N1CCC2(CC1)CN(C(C)=O)CC2COC (stereo not given)	1%	i	1%	i
Cc1ccc(C(=O)N2CCN(Cc3ccc(=O)n(C)c3)CC2)cc1F	-21%	i	0%	-5%
CC(C)CCN1CCC(O)(c2csc(CN3CCN(c4ccccn4)CC3)n2)CC1	-31%[174 µM]	i	5%[70.6 µM]	u
CC(c1ccc(-c2ccc(N(C)C)nn2)cc1)N(C)C (stereo not given)	-11%	16µM*	u	3%
O=C(Nc1cc(-c2ccccn2)nn1-c1ccccc1)C1CC1	-9%[138 µM]	x	x	-5%[172 µM]
CC(C)c1nc2c(c(-c3ccc(Cl)cc3)n1)CCN(Cc1cccc3ccccc13)CC2	-29%	x	x	u
COc1nc2c(cc1CNC(=O)CSC)C(=O)N(CCc1ccccn1)C2	-19%	i	6%	i
Fc1ccc(CNc2cc3c(cn2)CN(Cc2ccncc2)CCN3)cc1	-43%[138 µM]	i	2%[70.6 µM]	-51%[172 µM]
COc1cc(NC(=O)Cn2c(-c3ccc(Cl)cc3)nc(C)c(CCO)c2=O)cc(OC)c1	-1%	i	0%	u
COc1cc(-c2nc(-c3c(C)noc3C)cc3cc(CN(C)C)oc23)ccn1	40µM*	i	-13%[70.6 µM]	79µM*
Fc1ccc(-c2cc(CC3(NCc4ccco4)COC3)no2)cc1	u	i	-15%[70.6 µM]	89µM*
COc1cccc(CC(=O)N2CCC(c3n[nH]c(=O)n3-c3ccc(C)cc3)CC2)c1	10µM*	i	10%	0%
CN(C)C[C@H]1O[C@@H](CO)[C@@H](O)[C@H]1N1CCCC1	-3%[230 µM]	i	4%[70.6 µM]	1%[230 µM]
